The nature of assay [1]: A CellTox Green Cytotoxicity Assay to monitor cytotoxicity in HepG2 cells - 0 hour (AID 1224882). Also: nearly all actives have a fitted effect of over 35% in size. The essentials:
(§1)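 Real-time cytotoxicity: fluorescence of a cell-impermeant cyanine dye binding DNA of dead HepG2 cells, measured repeatedly (0–40 h) during compound exposure at 37 C. Cells seeded 600/well with reagent, dosed after 5 h.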

The nature of assay [2]: A CellTox Green Cytotoxicity Assay to monitor cytotoxicity in HepG2 cells - 32 hour (AID 1224883). Also: nearly all actives have a fitted effect of over 50% in size. Also: potency is read from the fitted curve at half-maximal effect. Summed up:
as §1

The nature of assay [3]: A CellTox Green Cytotoxicity Assay to monitor cytotoxicity in HEK293 cells - 8 hour (AID 1224884). Also: nearly all actives have a fitted effect of over 35% in size. The essentials: (§2)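 Fluorescence from a DNA-binding dye excluded by viable cells was measured repeatedly in the same HEK293 wells (600 cells/well) during continuous compound exposure at 37 C. Each assay gives one read point: 0, 8, 16, 24, 32 or 40 h.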
Assay [4] is described as follows: qHTS RealTime-Glo MT Cell Viability Assay in HepG2 cells - 16 hour (AID 1224885). Also: nearly all actives have a fitted effect of over 50% in size. The essentials: (§3)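 HepG2 cells (600/well) were dispensed with RealTime-Glo reagents, incubated 5 h at 37 °C, then treated with compounds in DMSO for up to 40 h. Nonlytic NanoLuc luminescence reflecting viable cells was read at each stated time point.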
A short description of assay [5]: qHTS RealTime-Glo MT Cell Viability Assay in HEK293 cells - 24 hour (AID 1224886). Also: nearly all actives have a fitted effect of over 50% in size. Also: potency is read from the fitted curve at half-maximal effect. The essentials: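 HEK293 cells seeded with NanoLuc/prosubstrate reagent, rested 5 h at 37 C, then dosed and kept at 37 C up to 40 h. Nonlytic real-time luminescence from viable cells read at 0, 8, 16, 24, 32 and 40 h.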
A short description of assay [6]: qHTS RealTime-Glo MT Cell Viability Assay in HEK293 cells - 8 hour (AID 1224887). Also: top concentration of the series differs between compounds; nearly all actives have a fitted effect of over 50% in size. The essentials: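 Luminescence, which tracks viable cell number through reduction of the prosubstrate to a NanoLuc substrate, was read over continuous 37 C culture. Cells (600/well) were premixed with reagent and rested 5 h before 23 nL of compound in DMSO was pinned.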
A short description of assay [7]: qHTS RealTime-Glo MT Cell Viability Assay in HepG2 cells - 0 hour (AID 1224889). Also: nearly all actives have a fitted effect of over 50% in size. Summed up:
as §3

Assay [8] in a line: A CellTox Green Cytotoxicity Assay to monitor cytotoxicity in HepG2 cells - 8 hour (AID 1224890). Also: nearly all actives have a fitted effect of over 45% in size. Summed up:
as §1

Assay [9] can be described thus: qHTS assay to identify small molecule antagonists of the estrogen receptor alpha (ER-alpha) signaling pathway using the BG1 cell line in the presence of 0.1 nM 17-beta-estradiol - cell viability counter screen (AID 1259241). Also: nearly all actives have a fitted effect of over 40% in size. The essentials:
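Measures cytotoxicity alongside the ER-alpha antagonist readout: VM7Luc4E2 cells, charcoal-stripped serum, 0.1 nM 17beta-estradiol final, 22 hr compound incubation at 37C, CellTiter-Fluor fluorescence.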

The nature of assay [10]: A CellTox Green Cytotoxicity Assay to monitor cytotoxicity in HEK293 cells - 16 hour (AID 1224888). Also: nearly all actives have a fitted effect of over 35% in size. The essentials: as §2

Inconclusive results are not listed. The source made the active and inactive calls. Calls follow the shape of the dose curve; as a rule, active = well fitted curve in the direction sought with a large enough effect in the repeat runs; inconclusive = weak or mixed curves; inactive = no such curve, though single readings can be large; an effect the other way counts as inactive or inconclusive.

From PubChem BioAssay (Tox21) come the findings set out here.

Turning to `CNC(=O)N(C)c1nc2ccccc2s1`, the result in [1] and in assay [9] was inactive. Besides, the Potency result in [2], in assay [3], in assay [4], in assay [5], in [6] and in [7] was “inactive” throughout. Besides, the Potency entry in [8] is “inactive”.
Regarding `COc1cc(OC)nc(Sc2cccc(Cl)c2C(=O)O)n1`, the compound was classed as inactive in assay [1]. The Potency entry in assay [2], in assay [3], in assay [4], in assay [6], in assay [10] and in assay [7] was “inactive” each time. For the same compound, the Potency result in assay [8] is “inactive”.
As for `Nc1c(Br)cc([N+](=O)[O-])cc1[N+](=O)[O-]`, the outcome in [1] and in assay [9] was inactive. In addition, the Potency entry in assay [2], in [3], in [4], in assay [5], in [6] and in assay [7] was “inactive” in each case. Further, the Potency entry in assay [8] is “inactive”.
Regarding `CNC(=O)O/N=C(\C)SC`, the result in assay [1] and in assay [9] was inactive. Besides, the Potency entry in assay [2], in assay [3], in assay [4], in assay [5], in assay [6] and in [7] was “inactive” throughout. Besides, in assay [8], the Potency result was “inactive”.
As to `COc1cc(OC)nc(Oc2cccc(Oc3nc(OC)cc(OC)n3)c2C(=O)O)n1`, the compound was classed as inactive in assay [1]. For the same compound, the Potency entry in [2], in assay [3], in assay [4], in assay [5], in assay [6] and in assay [7] was “inactive” each time. Moreover, the Potency entry in [8] was “inactive”.
In the case of `O=C(CCN1CC1)OCC(CO)(COC(=O)CCN1CC1)COC(=O)CCN1CC1`, the result in [1] and in assay [9] was inactive. The Potency entry in assay [2], in assay [3], in assay [4], in assay [5], in [6] and in assay [7] was “inactive” each time. In addition, the Potency result in assay [8] was “inactive”.
On to `CN/C(=N\[N+](=O)[O-])NCC1CCOC1` (stereo not given), for which the compound was classed as inactive in [1] and in [9]. Besides, the Potency result in [2], in [3], in assay [4], in assay [5], in assay [6] and in assay [7] was “inactive” in each case. Also, in assay [8], the Potency entry was “inactive”.
Take `N#Cc1c(Cl)cccc1Cl`: the result in [1] and in [9] was inactive. For the same compound, the Potency entry in assay [2], in assay [3], in [4], in assay [5], in assay [6] and in assay [7] was “inactive” in each case. In addition, the Potency entry in assay [8] is “inactive”.
Regarding `O=CNC(N1CCN(C(NC=O)C(Cl)(Cl)Cl)CC1)C(Cl)(Cl)Cl` (stereo not given), the outcome in [1] and in assay [9] was inactive. In addition, the Potency result in assay [2], in assay [3], in [4], in assay [5], in assay [6] and in [7] was “inactive” throughout. Further, the Potency result in assay [8] was “inactive”.
With `c1cc[c]([Hg][c]2ccccc2)cc1`, the compound was classed as inactive in assay [1] and in assay [9]. Besides, the Potency in assay [2] was 49 µM (active); in [5] it was 34.7 µM (active). The Potency entry in assay [3], in [4], in assay [10], in assay [7] and in [8] was “inactive” in each case.
`Clc1cccc(N2CCNCC2)c1`: the outcome in [1] and in assay [9] was inactive. Besides, the Potency result in assay [2], in assay [3], in assay [4], in [5], in [6] and in [7] was “inactive” in each case. The Potency entry in [8] is “inactive”.
In the case of `N#CCBr`, in [1], the outcome was inactive. Further, the Potency result in assay [2], in [3], in [4], in [6], in assay [10] and in assay [7] was “inactive” throughout. In assay [8], the Potency entry is “inactive”.
On to `CCOP(=S)(OCC)Oc1nc(Cl)n(C(C)C)n1`, for which the compound was called inactive in assay [1]. In addition, the Potency result in assay [2], in assay [3], in assay [4], in [5], in assay [6] and in assay [7] was “inactive” in each case. Moreover, in [8], the Potency entry is “inactive”.
With `COC(=O)c1ccccc1S(=O)(=O)NC(=O)N(C)c1nc(C)nc(OC)n1`, the compound was classed as inactive in assay [1] and in assay [9]. The Potency result in assay [2], in assay [3], in assay [4], in assay [5], in [6] and in assay [7] was “inactive” throughout. Further, the Potency result in [8] is “inactive”.
As to `ClC(Br)Br`, the call in assay [1] and in assay [9] was inactive. For the same compound, the Potency result in assay [2], in assay [3], in assay [4], in [5], in [6] and in assay [7] was “inactive” throughout. Moreover, the Potency entry in assay [8] was “inactive”.
In the case of `CC1CCC(=O)O1` (stereo not given), the compound was classed as inactive in [1] and in [9]. Also, the Potency entry in assay [2], in assay [3], in [4], in assay [5], in [6] and in assay [7] was “inactive” in each case. For the same compound, the Potency result in [8] is “inactive”.
On to `ClCCCN1CCN(c2cccc(Cl)c2)CC1`, for which the compound was classed as inactive in assay [1] and in assay [9]. Besides, the Potency entry in assay [2], in [3], in assay [4], in assay [5], in [6] and in [7] was “inactive” each time. Moreover, the Potency result in [8] is “inactive”.
For the compound `CCCCc1ccc(O)cc1`, the result in [1] and in [9] was inactive. The Potency was 21.8 µM (active) in assay [2] and 19.5 µM (active) in [5]. The Potency result in assay [3], in assay [4], in [10], in assay [7] and in assay [8] was “inactive” in each case.
In the case of `CCOP(=S)(OCC)Oc1cc(-c2ccccc2)on1`, in assay [1], the result was inactive. In addition, the Potency result in assay [2], in [3], in assay [4], in assay [5], in [10] and in assay [7] was “inactive” each time. Besides, in [8], the Potency result is “inactive”.
In the case of `N#CCCC#N`, the outcome in [1] and in assay [9] was inactive. Besides, the Potency result in [2], in assay [3], in assay [4], in assay [5], in [6] and in assay [7] was “inactive” in each case. Also, in assay [8], the Potency result is “inactive”.
`O=[N+]([O-])c1ccc(CBr)cc1`: the compound was classed as inactive in [1] and in assay [9]. Besides, the Potency entry in assay [2], in assay [3], in assay [4], in [5], in assay [6] and in assay [7] was “inactive” throughout. Besides, the Potency result in [8] is “inactive”.
As for `Cc1coc2c1CCC(C)C2` (stereo not given), the outcome in assay [1] and in assay [9] was inactive. Moreover, the Potency result in assay [2], in [3], in [4], in assay [5], in [6] and in [7] was “inactive” each time. Besides, the Potency result in [8] is “inactive”.
`O=[N+]([O-])c1cccc(O)c1`: the call in [1] and in [9] was inactive. In addition, the Potency entry in assay [2], in assay [3], in assay [4], in [5], in [6] and in assay [7] was “inactive” each time. Besides, the Potency result in assay [8] is “inactive”.
For `Cc1ncc(CNC(=O)N(CCCl)N=O)c(N)n1`, the result in [1] and in assay [9] was inactive. For the same compound, the Potency result in [2], in [3], in assay [4], in assay [5], in assay [6] and in [7] was “inactive” in each case. Further, in assay [8], the Potency result was “inactive”.
On to `CCOP(=S)(OCC)SCSc1ccc(Cl)cc1`, for which the call in assay [1] and in assay [9] was inactive. In addition, the Potency entry in assay [2], in [3], in assay [4], in [5], in assay [6] and in assay [7] was “inactive” in each case. For the same compound, in assay [8], the Potency result was “inactive”.
